Potency, outcome and max activation data for eight molecules are collected here from PubChem BioAssay (Tox21).

Values without a mark were called inactive. Results filed as inconclusive are left out. Active and inactive are the calls of the source. Unless noted, calls follow the shape of the dose curve; as a rule, active = well fitted curve in the direction sought with a large enough effect in the repeat runs; inconclusive = weak or mixed curves; inactive = no such curve, though single readings can be large; an effect the other way counts as inactive or inconclusive.

The target in assay [1] is Progesterone receptor (Homo sapiens) (UniProt P06401). As to the kind of experiment: qHTS assay to identify small molecule agonists of the progesterone receptor (PR) signaling pathway (AID 1346784; calls by dose curve; also: nearly all actives have a fitted effect of over 30% in size). In outline:
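Agonist qHTS: compounds pinned onto 3,000 PR-UAS-bla HEK 293T cells per well in charcoal-stripped serum medium, 16hr at 37C, then beta-lactamase activity measured by LiveBLAzer FRET fluorescence after 2 hours at room temperature.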
(Quantitative high-throughput screening tests each substance at several concentrations.)

Assay [2] shares this target. As to the kind of experiment: qHTS assay to identify small molecule antagonists of the progesterone receptor (PR) signaling pathway (AID 1346795; active = well fitted inhibition curve with a large enough effect in the signal ratio in the repeat runs, not every such curve was filed as active; the % refers to the signal ratio; also: potency is read from the fitted curve at half-maximal effect). In outline: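 Antagonist mode with agonist R5020 at 1 nM final and 16 hr incubation at 37C. Reporter was beta-lactamase driven by UAS in HEK293T (PR-UAS-bla), 2% charcoal-stripped serum; signal from LiveBLAzer FRET substrate, 2 hr at room temperature.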

Assay [3] can be described thus: qHTS assay to identify small molecule antagonists of the progesterone receptor (PR) signaling pathway - cell viability counter screen (AID 1346798). Also: series mostly up to about 92 µM; nearly all actives have a fitted effect of over 50% in size. In outline: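 Cytotoxicity read as CellTiter-Glo luminescence (30 min, room temperature) in the same wells as the beta-lactamase readout. HEK293T PR-UAS-bla cells in charcoal-stripped 2% FBS received compound and R5020, then 16 h at 37C, 5% CO2.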

Assay [4] is described as follows: qHTS assay to identify small molecule antagonists of the TGF-beta/Smad signaling pathway - cell viability counter screen (AID 1346824). Also: nearly all actives have a fitted effect of over 50% in size. The method, boiled down:
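SBE-bla HEK 293T cells were plated overnight at 37 C, then given compounds in DMSO plus TGF-beta1 (added as 0.25 ng/mL solution) for 5 hr. After the bla read, CellTiter-Glo was added to the same wells and luminescence read after 30 min at room temperature.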

A short description of assay [5]: qHTS assay to identify small molecule agonists of the TGF-beta/Smad signaling pathway - cell viability counter screen (AID 1346829). Also: top concentration of the series differs between compounds; nearly all actives have a fitted effect of over 45% in size. In outline:
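After overnight seating at 37 C and 5% CO2, reporter cells got compounds for 5 hr and FRET substrate for 2 hr; cell viability then came from CellTiter-Glo luminescence.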

Assay [6] in a line: qHTS assay to identify small molecule agonists of the TGF-beta/Smad signaling pathway (AID 1346859; active = well fitted activation curve with a large enough effect in the signal ratio in the repeat runs, not every such curve was filed as active; the % refers to the signal ratio; also: series mostly up to about 77 µM). In outline:
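Fluorescence (ex 405 nm; em 460 and 530 nm) was read 2 h after LiveBLAzer FRET substrate at RT. The preceding compound treatment of overnight-plated SBE-bla HEK293T cells lasted 5 h at 37 C.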

In assay [7] the target is Thyrotropin-releasing hormone receptor (Homo sapiens) (UniProt P34981). As to the kind of experiment: qHTS assay to identify small molecule antagonists of the thyrotropin-releasing hormone receptor (TRHR) signaling pathway (AID 1346877; active = well fitted inhibition curve with a large enough effect in the repeat runs, not every such curve was filed as active; also: series mostly up to about 51 µM). The method, boiled down:
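In this cell-based calcium flux format, HEK293 cells expressing TRHR received test compound for 5 min before the agonist TRH (1 nM final). Dye loading lasted 2 h at 37 °C.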

Assay [8] shares this target. As to the kind of experiment: qHTS assay to identify small molecule agonists of the thyrotropin-releasing hormone receptor (TRHR) signaling pathway (AID 1346891; calls by dose curve; also: series mostly up to about 58 µM). In outline: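 Agonist-mode intracellular calcium readout: kinetic fluorescence over 3 min at 1 s intervals after compound addition to TRHR-HEK293 cells (18 h seeded, 2 h dye-loaded at 37 C). Fifteen concentrations, triplicates.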

A short description of assay [9]: Human pregnane X receptor (PXR) small molecule agonists, qHTS cell viability counter screen (AID 1346977). Also: nearly all actives have a fitted effect of over 50% in size. In outline:
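Same-well viability read: CellTiter-Fluor added after 23 hr compound exposure, fluorescence measured 1 hr later. Cells were PXR-Luc HepG2 seeded at 2,000/well in 5% charcoal-stripped FBS medium, rested 5 hr before dosing at 37 C.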

The nature of assay [10]: Caspase-3/7 induction in HepG2 cells by small molecules, qHTS assay (AID 1346978). Also: nearly all actives have a fitted effect of over 15% in size. The method, boiled down:
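Wild-type HepG2 cells (2,000/well) were settled 5 h at 37 C, 5% CO2, then exposed to compounds in DMSO for 17 h. Caspase-3/7 activity was read by luminescence 30 min after adding Caspase-Glo 3/7 reagent at room temperature.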

A short description of assay [11]: Caspase-3/7 induction in CHO-K1 cells by small molecules, qHTS cell viability counter screen (AID 1346979). Also: nearly all actives have a fitted effect of over 35% in size. The method, boiled down:
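Cytotoxicity counter screen: CellTiter-Fluor added to compound-treated wild-type CHO-K1 cells at 16 h (37C, 5% CO2), fluorescence measured 1 h later; same wells as caspase-3/7 measurement.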

Assay [12] in a line: Caspase-3/7 induction in CHO-K1 cells by small molecules, qHTS assay (AID 1346980). Also: nearly all actives have a fitted effect of over 15% in size. In outline: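 Wild-type cells were seeded at 1,500 per well and settled 5 hr at 37 C, 5% CO2, then exposed to DMSO-dissolved compounds for 17 hr. Caspase-Glo 3/7 reagent was added, and luminescence was read after 30min at room temperature.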
The nature of assay [13]: Caspase-3/7 induction in HepG2 cells by small molecules, qHTS cell viability counter screen (AID 1346981). Also: series mostly up to about 92 µM; nearly all actives have a fitted effect of over 30% in size. In outline: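 Counter screen for cytotoxicity: HepG2 exposed 16 hr to compounds, then CellTiter-Fluor viability signal (fluorescence, 1 hr reagent incubation).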
For assay [14], the target named is Nuclear receptor subfamily 1 group I member 2 (Homo sapiens) (UniProt O75469). As to the kind of experiment: Human pregnane X receptor (PXR) small molecule agonists, qHTS assay (AID 1346982). Also: nearly all actives have a fitted effect of over 35% in size. Also: potency is read from the fitted curve at half-maximal effect. The method, boiled down: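 Luminescence (ONE-Glo, 30 min RT) after 24 hr compound exposure of PXR-Luc HepG2 cells; cells rested 5 hr post-plating in 5% charcoal-stripped FBS medium.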

Assay [15] has as its target Cytochrome P450 2D6 (Homo sapiens) (UniProt P10635). As to the kind of experiment: Cytochrome P450 Family 2 Subfamily D Member 6 (CYP2D6) small molecule antagonists: luciferase reporter qHTS assay (AID 1671196). Also: nearly all actives have a fitted effect of over 50% in size. Also: potency is read from the fitted curve at half-maximal effect. In outline:
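Inhibition of CYP2D6 was gauged by loss of luminescence, since light produced tracks the luciferin generated from a proluciferin substrate. A 10 min room-temperature preincubation preceded 1 h NADPH-supported turnover.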
A general note: In a reporter assay the amount or activity of a reporter protein is the signal.

The target in assay [16] is Cytochrome P450 2C19 (Homo sapiens) (UniProt P33261). As to the kind of experiment: Cytochrome P450 Family 2 Subfamily C Member 19 (CYP2C19) small molecule antagonists: luciferase reporter qHTS assay (AID 1671197). Also: nearly all actives have a fitted effect of over 65% in size. Also: potency is read from the fitted curve at half-maximal effect. In outline:
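Inhibition of CYP2C19 was scored from loss of luminescence in a P450-Glo proluciferin substrate assay, NADPH-started and run 1 h at 37C, with ketoconazole as positive control.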

For assay [17], the target named is Nuclear receptor subfamily 1 group I member 2 (Rattus norvegicus) (UniProt Q9R1A7). As to the kind of experiment: Rat pregnane X receptor (rPXR) activation by small molecules, qHTS assay (AID 1346983). Also: nearly all actives have a fitted effect of over 20% in size. The note with it: rPXR luciferase reporter cells, One-Glo luminescence, 24 h; max activation: hits give high values. The method, boiled down: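 Cell-based rPXR luciferase reporter assay, 2,000 cells per well, rested 5hr at 37 C before compound addition in DMSO, then 24 hr at 37 C. One-Glo reagent was added and luminescence read after 30 min at room temperature.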

Assay [18] can be described thus: qHTS assay to identify small molecule agonists of the progesterone receptor (PR) signaling pathway - cell viability counter screen (AID 1346799; calls by dose curve; also: nearly all actives have a fitted effect of over 45% in size). In outline:
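Cytotoxicity measured by CellTiter-Glo luminescence (30 min, RT) in the same wells as the PR beta-lactamase agonist read. Those HEK293T cells had 16 h compound treatment at 37 C in 2% charcoal-stripped FBS medium.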

The target in assay [19] is Nuclear receptor subfamily 1 group I member 2 (Homo sapiens) (UniProt O75469). As to the kind of experiment: CYP3A4 induction through human pregnane X receptor (PXR) by small molecules, qHTS assay (AID 1346984). Also: nearly all actives have a fitted effect of over 40% in size. The method, boiled down:
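DPX-2 reporter cells; 24h cpd, 37C; Luciferin-IPA 3uM final x3h; One-Glo 30 min RT; lumi read.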

Assay [20] has the same target. As to the kind of experiment: Human pregnane X receptor (PXR) activation by small molecules, qHTS assay (AID 1346985). Also: nearly all actives have a fitted effect of over 40% in size. In outline: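 DPX-2 cells (HepG2 co-transfected with a PXR response element and a CYP3A4-promoter luciferase construct) were seeded at 2,000 per well, rested 5 hr at 37C, then exposed to DMSO-dissolved compounds for 24 hr. Activation was read as luciferase luminescence.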
% is scaled to controls: 0 for no effect and ±100 for the full control effect.

Sequence of Nuclear receptor subfamily 1 group I member 2 (Homo sapiens) (O75469 whole entry, looked up): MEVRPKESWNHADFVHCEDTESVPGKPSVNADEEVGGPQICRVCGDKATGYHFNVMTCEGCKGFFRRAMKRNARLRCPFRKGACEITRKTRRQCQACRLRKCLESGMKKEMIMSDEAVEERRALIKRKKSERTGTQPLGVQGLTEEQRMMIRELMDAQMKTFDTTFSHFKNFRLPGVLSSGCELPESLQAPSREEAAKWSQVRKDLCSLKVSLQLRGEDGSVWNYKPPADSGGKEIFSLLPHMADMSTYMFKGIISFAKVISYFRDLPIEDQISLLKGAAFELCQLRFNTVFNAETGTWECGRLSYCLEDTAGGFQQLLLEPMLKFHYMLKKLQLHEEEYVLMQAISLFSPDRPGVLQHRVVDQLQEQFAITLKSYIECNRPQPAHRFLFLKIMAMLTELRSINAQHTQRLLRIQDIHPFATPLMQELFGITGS
Sequence of Thyrotropin-releasing hormone receptor (Homo sapiens) (P34981 whole entry, looked up): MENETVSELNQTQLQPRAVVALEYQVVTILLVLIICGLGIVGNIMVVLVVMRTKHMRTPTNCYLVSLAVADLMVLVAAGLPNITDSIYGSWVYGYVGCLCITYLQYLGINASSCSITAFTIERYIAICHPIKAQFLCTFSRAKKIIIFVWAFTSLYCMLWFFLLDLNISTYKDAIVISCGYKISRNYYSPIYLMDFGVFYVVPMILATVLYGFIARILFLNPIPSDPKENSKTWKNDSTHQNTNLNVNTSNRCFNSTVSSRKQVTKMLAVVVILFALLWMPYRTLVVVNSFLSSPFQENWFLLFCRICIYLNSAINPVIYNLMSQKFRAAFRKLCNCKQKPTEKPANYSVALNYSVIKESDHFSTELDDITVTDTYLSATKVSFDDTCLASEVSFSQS
Sequence of Cytochrome P450 2C19 (Homo sapiens) (P33261 whole entry, looked up): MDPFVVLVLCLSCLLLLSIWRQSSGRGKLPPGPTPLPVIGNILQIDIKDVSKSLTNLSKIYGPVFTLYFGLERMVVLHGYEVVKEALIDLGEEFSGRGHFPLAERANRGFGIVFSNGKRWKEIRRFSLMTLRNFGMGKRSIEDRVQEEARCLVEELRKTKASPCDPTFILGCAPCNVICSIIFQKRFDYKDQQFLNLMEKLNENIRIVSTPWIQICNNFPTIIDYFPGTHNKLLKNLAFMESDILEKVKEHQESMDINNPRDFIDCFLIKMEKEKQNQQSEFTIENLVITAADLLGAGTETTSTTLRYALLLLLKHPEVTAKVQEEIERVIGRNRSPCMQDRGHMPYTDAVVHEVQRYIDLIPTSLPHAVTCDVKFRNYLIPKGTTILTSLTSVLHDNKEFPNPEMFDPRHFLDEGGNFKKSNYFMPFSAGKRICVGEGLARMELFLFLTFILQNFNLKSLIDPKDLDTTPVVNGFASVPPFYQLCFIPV
Sequence of Progesterone receptor (Homo sapiens) (P06401 whole entry, looked up): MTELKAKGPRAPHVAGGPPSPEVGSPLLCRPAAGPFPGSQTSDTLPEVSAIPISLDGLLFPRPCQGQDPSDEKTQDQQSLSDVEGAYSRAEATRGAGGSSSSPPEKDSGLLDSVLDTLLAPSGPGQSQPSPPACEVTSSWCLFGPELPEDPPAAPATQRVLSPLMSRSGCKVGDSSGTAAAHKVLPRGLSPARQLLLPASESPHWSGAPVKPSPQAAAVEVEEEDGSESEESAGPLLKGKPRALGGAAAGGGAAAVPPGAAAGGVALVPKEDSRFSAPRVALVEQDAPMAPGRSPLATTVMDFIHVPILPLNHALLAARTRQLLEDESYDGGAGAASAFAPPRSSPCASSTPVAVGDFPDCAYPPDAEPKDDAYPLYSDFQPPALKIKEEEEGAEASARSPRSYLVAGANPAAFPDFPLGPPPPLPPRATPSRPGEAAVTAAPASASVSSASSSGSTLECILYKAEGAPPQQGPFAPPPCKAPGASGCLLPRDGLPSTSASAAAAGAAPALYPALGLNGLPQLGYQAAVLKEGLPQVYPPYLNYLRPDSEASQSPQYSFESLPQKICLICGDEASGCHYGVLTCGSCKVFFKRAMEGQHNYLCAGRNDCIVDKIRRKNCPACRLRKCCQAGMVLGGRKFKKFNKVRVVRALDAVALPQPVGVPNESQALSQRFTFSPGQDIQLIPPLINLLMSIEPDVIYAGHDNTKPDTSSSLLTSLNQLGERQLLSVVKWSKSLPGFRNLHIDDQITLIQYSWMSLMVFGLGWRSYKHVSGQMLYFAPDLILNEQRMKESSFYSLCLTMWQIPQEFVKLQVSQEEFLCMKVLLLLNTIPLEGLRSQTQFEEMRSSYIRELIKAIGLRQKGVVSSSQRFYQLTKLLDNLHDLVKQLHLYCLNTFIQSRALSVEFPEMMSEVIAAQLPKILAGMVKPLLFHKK
Sequence of Cytochrome P450 2D6 (Homo sapiens) (P10635 whole entry, looked up): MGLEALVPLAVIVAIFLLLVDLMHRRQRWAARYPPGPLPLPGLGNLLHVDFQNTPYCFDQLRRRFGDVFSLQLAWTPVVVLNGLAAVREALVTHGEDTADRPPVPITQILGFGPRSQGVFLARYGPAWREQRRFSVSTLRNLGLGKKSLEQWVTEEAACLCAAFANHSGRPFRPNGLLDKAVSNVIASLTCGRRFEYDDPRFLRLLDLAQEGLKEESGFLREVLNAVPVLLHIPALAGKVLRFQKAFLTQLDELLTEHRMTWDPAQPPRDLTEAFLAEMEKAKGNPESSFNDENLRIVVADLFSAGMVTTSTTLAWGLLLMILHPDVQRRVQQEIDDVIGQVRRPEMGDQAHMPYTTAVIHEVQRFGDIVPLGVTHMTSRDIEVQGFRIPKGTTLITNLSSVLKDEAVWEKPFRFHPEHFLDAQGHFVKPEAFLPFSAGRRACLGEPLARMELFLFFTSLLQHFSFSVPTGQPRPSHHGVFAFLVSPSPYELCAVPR
Sequence of Nuclear receptor subfamily 1 group I member 2 (Rattus norvegicus) (Q9R1A7 whole entry, looked up): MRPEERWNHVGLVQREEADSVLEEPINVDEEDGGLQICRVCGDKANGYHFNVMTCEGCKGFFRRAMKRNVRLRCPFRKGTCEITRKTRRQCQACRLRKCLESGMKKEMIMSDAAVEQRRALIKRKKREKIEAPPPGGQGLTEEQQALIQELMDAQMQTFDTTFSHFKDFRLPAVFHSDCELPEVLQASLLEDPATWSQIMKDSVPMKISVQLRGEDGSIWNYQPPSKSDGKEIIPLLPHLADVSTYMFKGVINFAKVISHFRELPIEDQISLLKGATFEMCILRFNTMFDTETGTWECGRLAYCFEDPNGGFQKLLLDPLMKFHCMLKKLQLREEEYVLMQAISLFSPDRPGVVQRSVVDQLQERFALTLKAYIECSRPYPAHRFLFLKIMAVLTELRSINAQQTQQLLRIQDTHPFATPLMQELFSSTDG

For `CNCCO`, the Potency result in assay [1], in assay [2], in assay [3], in [8], in assay [9] and in assay [11] was “inactive” each time. In addition, the Potency entry in [13], in assay [14], in assay [15] and in [16] was “inactive” throughout. Further, the molecule was classed as inactive in [4], in assay [5], in assay [6], in assay [7], in [10] and in assay [12].
For the molecule `CCCCCCC#CC(=O)OC`, the Potency result in assay [1], in assay [2], in [3], in assay [8], in [9] and in assay [11] was “inactive” each time. In addition, the Potency result in assay [13], in assay [14], in assay [15] and in assay [16] was “inactive” in each case. Further, the call in [4], in assay [5], in assay [6], in assay [7] and in [10] was inactive.
As for `CCCCOCCOC(=O)CCCCCCCCC(=O)OCCOCCCC`, the Potency entry in [1], in [2], in assay [3], in assay [8], in assay [9] and in [11] was “inactive” in each case. Also, the Potency result in [13], in assay [14] and in assay [15] was “inactive” throughout. For the same molecule, the result in [4], in assay [5], in assay [6], in assay [7], in [10] and in [12] was inactive.
Take `NCCCC[C@H](N[C@@H](CCc1ccccc1)C(=O)O)C(=O)N1CCC[C@H]1C(=O)O`: the Potency entry in assay [1], in assay [2], in [3], in assay [9], in [11] and in [13] was “inactive” in each case. Also, the Potency result in assay [15] was “inactive”. Besides, the molecule was called inactive in assay [4], in [5], in [6], in [10] and in [12]. For the same molecule, in assay [17], the max activation was -3.44%.
Consider `O=C(O)c1cc(C(=O)O)cc(C(=O)O)c1`, for which the Potency entry in assay [1], in assay [2], in assay [3], in [8], in [9] and in [11] was “inactive” each time. In addition, the Potency entry in [13] and in [14] was “inactive” in each case. Further, the molecule was classed as inactive in assay [4], in [5], in assay [6], in [7], in assay [10] and in [12].
With `O=C(c1ccccc1O)c1ccccc1O`, the Potency result in assay [1], in [3], in [18], in assay [9] and in assay [13] was “inactive” in each case. Also, the Potency was 27 µM (active) in assay [2], 60.5 µM (active) in assay [14], 24.9 µM (active) in [15] and 11.1 µM (active) in assay [16]. Besides, the molecule was called inactive in assay [4], in [5], in assay [6] and in assay [12].
Take `Cc1ccc(-c2ccccc2C#N)cc1`: the Potency entry in [1], in assay [2], in assay [3], in assay [8], in [9] and in assay [11] was “inactive” throughout. Also, the Potency result in assay [13], in [14] and in assay [15] was “inactive” each time. The molecule was called inactive in assay [4], in assay [5], in [6], in assay [7], in assay [10] and in assay [12]. The Potency in [16] was 17.4 µM (active).
For the molecule `CC[N+](CC)(CC)CCOc1cccc(OCC[N+](CC)(CC)CC)c1OCC[N+](CC)(CC)CC`, the Potency entry in assay [1], in assay [2], in [3], in assay [18], in assay [9] and in assay [11] was “inactive” throughout. In addition, the Potency result in [13], in [14], in [19], in assay [20], in assay [15] and in [16] was “inactive” in each case. Besides, the molecule was classed as inactive in assay [4], in assay [5], in [6] and in [10]. In assay [17], the max activation was -1.52%.
